Results with a measured potency or affinity are listed apart.
Assay: CCR5-tropic HIV-1 fusion blockers – cell-based, CCR5-tropic Env, dose response (AID 2279)
Settings: CCR5-tropic HIV-1 Env, reporter read-out; series mostly up to 50 µM; inhibition: at the top concentration; call rule not given here

inhibition, inactive:
O=C(O)c1cccc(N/N=C/c2cc(Br)cc(Br)c2O)c1 11.8% [at 25 µM], O=C(CN1C(=O)S/C(=C\C=C\c2ccccc2)C1=O)Nc1ccccc1C(=O)O 0.8%, C=CC#CC[N+]1(CC#Cc2ccccc2)CCOCC1 -3.27%, CCCOc1ccc(C(=O)NNC(=S)NC(=O)c2cc(-c3ccccc3)nc3ccccc23)cc1 6.27%, Cc1cn2c(N)c(C=C3C=C(Cl)C(=O)C(Cl)=C3)c(=O)nc2s1 12.1%, O=C(O)CSCC(=O)N(Cc1ccccc1)c1nc(-c2ccccc2)c(-c2ccccc2)s1 30.6%, CCc1oc2ccccc2c1C(=O)c1cc(Br)c(O)c(Br)c1 31%, C=CCOC(=O)C1=C(C)N=c2s/c(=C3\C(=O)N(CC(=O)O)c4ccccc43)c(=O)n2C1c1ccc(OC)cc1 (stereo not given) 6.53%, Cc1cc(/C=c2\sc3nc4ccccc4n3c2=O)c(C)n1-c1ccc(C(=O)O)cc1 34.4%, CC1=C(C#N)C(=O)NC(=O)/C1=C\c1ccc(-c2cc(C)c(C)cc2[N+](=O)[O-])o1 0.21%, CCCCCCc1c(C)c2ccc(OCC(=O)N[C@@H](Cc3ccccc3)C(=O)O)cc2oc1=O -3.71%, CCOc1cc(/C=C2\SC(=S)N(C(C(=O)O)c3ccccc3)C2=O)ccc1O (stereo not given) -11.8%, COc1cc(/C=C2/C(=O)NN(c3ccc(C)c(Cl)c3)C2=O)cc([N+](=O)[O-])c1O -5.49%, Cc1cc(N2C(=O)C(O)=C(C(=O)c3ccc(C)o3)C2c2cccc(Oc3ccccc3)c2)no1 (stereo not given) 7.66%, CCc1ccc(/C=C2\SC(=S)N(CCCC(=O)Nc3ccccc3C(=O)O)C2=O)cc1 16.9%

From PubChem BioAssay AID2279 (Southern Research Specialized Biocontainment Screening …, 2010)
